# Results: the supplement of paper PMC11150407
# Out of some 3,000 compounds screened, about 45 (2%) showed an effect of 50% or more. For the sample, strong results were picked, then their nearest neighbours and some compounds at random.
# Test system: MOLM1 and UCSD/AML1 (averaged)
# Assay: cell viability relative to DMSO control (POC); higher = less growth inhibition
# Details: 1 µM; 72 h
# Procedure: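 Primary viability screen in the 3q26 EVI1-high AML cell lines MOLM1 and UCSD/AML1, compounds at 1 uM for 72 h. ATP CellTiter-Glo read-out given as percent viable over DMSO control (POC), averaged over duplicates. This mapping covers the TimTec NDL-3000 natural derivative library, whose compounds are identified by TimTec catalogue codes (ST...).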
row,Compound,cell viability [%]
1,CCc1cccc(C)c1NC(=O)CN1CCN(Cc2cc(=O)oc3cc(C)ccc23)CC1,95.4
2,COc1ccc(-c2cc(=O)c3ccccc3o2)c(OC)c1,113
3,Cc1ccc2occc(=O)c2c1,100
4,COc1cc(C(=O)Nc2ccc3ncn(C)c3c2)cc(OC)c1OC,93.9
5,O=c1c(O)c(-c2ccc(F)cc2)oc2cc(Cl)ccc12,100
6,COc1ccc(/C=C(\C#N)C(=O)OC(C)C)c(OC)c1OC,106
7,Cc1ccc(-n2c(SCc3cn4ccccc4n3)nc3c(=O)[nH]cnc32)cc1,98.3
8,C=CCN(C(=O)CSc1nc2c(=O)[nH]cnc2n1-c1ccccc1)c1ccccc1,98
9,Cc1ccc2occ(C)c(=O)c2c1,98.5
10,CCOc1ccc(-c2nc(CSc3nc4c(=O)[nH]cnc4n3C)c(C)o2)cc1OC,118
11,COc1cc(OC)cc(C(=O)Nc2ccccc2C(=O)Nc2ccccc2Cl)c1,95.1
12,COc1cc(C2C(C#N)=C(N)Oc3n[nH]c(C)c32)ccc1O (stereo not drawn),110
13,COc1cc(C(=O)Nc2ccc3c(c2)ncn3C)cc(OC)c1OC,19
14,O=C(CSc1nc2ccccc2c(=O)[nH]1)NCc1ccccc1Cl,107
15,Cc1ccc(C(=O)N2N=C(c3c(-c4ccccc4)c4cc(Br)ccc4[nH]c3=O)CC2c2ccccc2)cc1 (stereo not drawn),100
16,COc1cc(C(=O)NCc2ccc3c(c2)OCO3)c(Br)c(OC)c1OC,105
17,Cc1ccccc1C(=O)OCC1CCCN2CCCCC12.O.O.O.O.O.O.O=[N+]([O-])O.O=[N+]([O-])O.[Co] (stereo not drawn),104
18,Nc1nc2ncc(CNc3ccc(C(=O)N[C@H](CCC(=O)O)C(=O)O)cc3)nc2c(=O)[nH]1,102
19,O=c1cc(C(Cl)(Cl)Cl)oc2ccc(Cl)cc12,7.16
20,COc1ccccc1CNC(=O)c1cc(OC)c(OC)c(OC)c1,100
21,COc1cc(C(=O)Oc2ccccc2)cc(OC)c1OC,108
22,CC(C)(C)c1ccc(C(=O)NCC(=O)O)cc1,95.9

row,Compound,cell viability [%]
1,Cc1ccc2c(C)cc(=O)[nH]c2c1C,109
2,O=c1[nH]c(=O)n(C2CC(O)C(CO)O2)cc1C(F)(F)F (stereo not drawn),29.6
3,CCOC(=O)CCc1n[nH]c(=O)[nH]c1=O,88.1
4,O=C(O)/C=C/c1ccc(Cl)c(Cl)c1,97.8
5,COC(=O)c1ccc(NC(=O)c2cc(OC)c(OC)c(OC)c2)cc1,23.1
6,O=C(/C=C/c1ccccc1)c1ccc(O)cc1,2.68
7,CCOC(=O)c1ccc2[nH]c(=O)c(C)c(O)c2c1,108
8,N#CC1=C(N)Oc2cc(O)ccc2C1c1cccc(C(F)(F)F)c1 (stereo not drawn),22.1
9,CC(C)C(=O)NCC(=O)NCC(=O)O,98.8
10,O=C(/C=C/c1cccc([N+](=O)[O-])c1)c1ccc2c(c1)OCO2,98.1
11,O=C(/C=C/c1ccccc1)c1ccc(O)cc1O,96.7
12,CN(C)c1ccc2cc3ccc(=[N+](C)C)cc-3oc2c1,3.15
13,COc1cc(O)c(C(=O)/C=C/c2ccco2)c(OC)c1,112
14,COc1cc(C2C(C#N)=C(N)Oc3cc(N)ccc32)cc(OC)c1OC (stereo not drawn),13.5
15,Cc1[nH]c2ccccc2c1CCNC(=O)c1ccc(=O)[nH]c1,96.3
16,COCCOC(=O)c1c(C)n(CCOC23CC4CC(CC(C4)C2)C3)c2c1cc(O)c1ccccc12,81.2
17,COc1ccc(NC(=O)CSc2nc3c(=O)[nH]cnc3n2-c2ccc(C)cc2)cc1OC,92.8
18,Cc1[nH]c2ccc(Br)cc2c1CCNC(=O)c1cccs1,100
19,COc1ccc(NC(=O)CSc2nc3c(=O)[nH]cnc3n2-c2ccc(C)cc2)c(OC)c1,102
20,CCOC(=O)CSc1nc2c(c(=O)[nH]c(=O)n2C)n1Cc1cccc(C)c1,100
21,COc1ccc2c(O)c([N+](=O)[O-])c(=O)oc2c1,105
22,CC(=O)/C=C(\C)NC(C)C(=O)O (stereo not drawn),102

row,Compound,cell viability [%]
1,Cc1ccc2[nH]c(C)c(CCNS(=O)(=O)c3ccc4c(c3)OCCO4)c2c1,99.4
2,CCCCCC1CCC(=O)N1CCN=Cc1c(O)c(O)c(C(C)C)c2cc(C)c(-c3c(C)cc4c(C(C)C)c(O)c(O)c(C=NCCN5C(=O)CCC5CCCCC)c4c3O)c(O)c12 (stereo not drawn),86.9
3,Cc1ccc(-n2c(SCC(=O)Nc3ccccc3C(F)(F)F)nc3c(=O)[nH]cnc32)cc1,108
4,COc1ccc(C2c3[nH]c4ccccc4c3CCN2CC(=O)Nc2ccc(C)cc2)cc1 (stereo not drawn),87.2
5,O=C(/C=C/c1ccc([N+](=O)[O-])cc1)c1cccc2ccccc12,32.8
6,O=C(/C=C/c1ccc(O)cc1)c1ccc(O)cc1O,102
7,O=C(/C=C/c1cccc(Cl)c1)c1ccc(OC(=O)c2cccc([N+](=O)[O-])c2)cc1,102
8,N#CC1=C(N)Oc2cc(O)ccc2C1c1cccc([N+](=O)[O-])c1 (stereo not drawn),101
9,COc1ccc(/C=C/C(=O)c2ccccc2)cc1COc1ccc([N+](=O)[O-])cc1,101
10,COc1ccc(/C=C/C(=O)c2ccc(O)cc2C)cc1,22.5
11,CN1CCN(Cc2c(O)ccc3cc(-c4nc5ccccc5s4)c(=O)oc23)CC1,101
12,COc1cc(OC)c(C(=O)/C=C/c2ccc(O)cc2)c(OC)c1,100
13,COc1ccc(OC)c(NC(=O)c2cc(OC)c(OC)c(OC)c2)c1,85.9
14,Cn1c(=O)c2c(nc3n2CC(C24CC5CC(CC(C5)C2)C4)=NN3CCO)n(C)c1=O,106
15,COc1cc(C(=O)N2CCOCC2)cc(OC)c1OC,98.2
16,CCOC(=O)c1ccc2[nH]c(-c3ccccc3)cc(=O)c2c1,7.45
17,COc1cccc(C=Nc2ccc3cc4ccc(N=Cc5cccc(OC)c5O)cc4nc3c2)c1O,2.39
18,C=CCN(C(=O)CSc1nc2ccccc2c(=O)[nH]1)c1ccccc1,88.4
19,CCCCCCOC(=O)c1ccccc1NC(=O)c1c(O)c2ccccc2[nH]c1=O,97.5
20,CCOc1ccccc1C(=O)NCCc1c(C)[nH]c2ccccc12,105
21,Cc1ccc2c(O)c([N+](=O)[O-])c(=O)oc2c1,103
22,CC(C)c1ccc(NC(=O)Cn2c(=O)cc(C(=O)N3CCc4ccccc4C3)c3ccccc32)cc1,97.1

row,Compound,cell viability [%]
1,COc1ccccc1NC(=O)c1ccc2c(c1)OCO2,94.7
2,COc1ccc(C(=O)c2sc(Nc3ccc(F)cc3)nc2N)cc1OC,101
3,CCOC(=O)N1CCc2[nH]c3ccc(Cl)cc3c2C1,89.6
4,O=C(/C=C/c1ccc(Cl)cc1Cl)c1cccc2ccccc12,95.1
5,COc1ccc(-c2nnc(SCc3nc4ccccc4[nH]3)o2)cc1OC,95.3
6,O=C(O)c1cccc(Nc2nc(-c3ccc(Cl)cc3)nc3ccccc23)c1,90
7,COc1ccc(OCc2cc(C=O)ccc2OC)cc1,107
8,CCN(CC)c1ccc2cc(-c3ccccc3)c(=O)oc2c1,96.9
9,Cc1cc2c(C(C)C)c(O)c(O)c(/C=N/N3CCN(C)CC3)c2c(O)c1-c1c(C)cc2c(C(C)C)c(O)c(O)c(/C=N/N3CCN(C)CC3)c2c1O,4.5
10,CCOC(=O)C1=C(C)N(C)C(=O)NC1c1cc(Br)c(O)c(OC)c1 (stereo not drawn),116
11,CCn1c2ccccc2c2cc(/C=N/NC(=O)c3cc(OC)c(OC)c(OC)c3)ccc21,10.7
12,COc1cc(C(=O)Nc2ccccc2C(=O)NCc2ccccc2)cc(OC)c1OC,85.2
13,COc1ccc(C(=O)Nc2ccc3ncn(C)c3c2)cc1OC,101
14,O=c1cc(C(Cl)(Cl)Cl)oc2ccccc12,4.98
15,CC1(C)C2CCC1(CS(=O)(=O)Nc1ccncc1)C(=O)C2 (stereo not drawn),106
16,COC(=O)C1=C(C)NC2=C(C(=O)CC(c3ccc(OC)c(OC)c3)C2)C1c1cc(OC)c(OC)c(OC)c1 (stereo not drawn),101
17,O=C(/C=C/c1ccc2c(c1)OCO2)c1ccc2c(c1)OCCO2,104
18,Cc1cc2c(c(O)c1-c1c(C)cc3c(c1O)/C(=C/Nc1c(C)n(C)n(-c4ccccc4)c1=O)C(=O)C(O)=C3C(C)C)/C(=C/Nc1c(C)n(C)n(-c3ccccc3)c1=O)C(=O)C(O)=C2C(C)C,84.6
19,O=C(/C=C/c1ccc(NC(=O)c2cc(NC(=O)C(c3ccccc3)c3ccccc3)cc(NC(=O)C(c3ccccc3)c3ccccc3)c2)cc1)c1ccccc1,94.6
20,COc1ccc(/C=C/C(=O)c2ccccc2)cc1COc1ccc(NC(C)=O)cc1,40
21,Cc1cc(=O)[nH]c(SCC(=O)Nc2cccc(C)c2C)n1,114
22,COc1ccc(/C=C/C(=O)N2CCc3c([nH]c4ccccc34)C2c2ccc(OC)cc2)cc1 (stereo not drawn),90.2

row,Compound,cell viability [%]
1,Cc1ccc2c(CN3CCN(Cc4ccc(Cl)cc4)CC3)cc(=O)oc2c1,96.2
2,COc1cc(C(=O)Nc2ccc(C(F)(F)F)cc2)cc(OC)c1OC,93.8
3,COc1cc(C(=O)N2CCN(C(=O)c3cccc(Cl)c3)CC2)cc(OC)c1OC,102
4,COc1ccc(C(=O)N2CCN(Cc3cc(=O)oc4cc(C)ccc34)CC2)c(OC)c1,93
5,COc1ccc(Br)cc1/C=C/C(=O)O,95.6
6,Cc1ccc2oc(C(Cl)(Cl)Cl)cc(=O)c2c1,26.6
7,O=C(OCC1CCCN2CCCCC12)c1ccccc1O (stereo not drawn),96.9
8,Cc1ccc2c(CN3CCN(Cc4ccc(Br)cc4F)CC3)cc(=O)oc2c1,100
9,COc1ccc2oc(C(Cl)(Cl)Cl)cc(=O)c2c1,3.78
10,COc1cc(C(=O)NC2Cc3ccccc3NC2=O)cc(OC)c1OC (stereo not drawn),109
11,COc1ncnc2nc[nH]c12,100
12,O=C1CC(n2c(=O)oc3ccccc32)C2COC1O2 (stereo not drawn),14.7
13,CCc1ccc(-c2cc(-c3cc(OC)c(OC)c(OC)c3)[nH]c(=O)c2C#N)cc1,96.9
14,O=C(CSc1nc2c(=O)[nH]cnc2n1-c1ccccc1)NC1CCCC1,91.7
15,Cc1ccc(/C=C2\Oc3cc(O)ccc3C2=O)cc1,98.7
16,CCOc1cc(/C=C2\Oc3ccc(C(=O)OC)cc3C2=O)ccc1O,16.8
17,O=C1C[C@H](n2nc(-c3ccccc3Br)oc2=S)[C@H]2CO[C@@H]1O2,55.5
18,O=c1cc(O)c2cc(Cl)ccc2o1,101
19,COC(=O)c1c(C)n(CCOc2ccc(F)cc2)c2ccc(O)cc12,96.9
20,COC(=O)c1cc(O)cc(O)c1,104
